# Assay results: ChEMBL document CHEMBL1961873, “Compounds: GSK PKIS; Assays: Nanosyn kinase panel” (2012)
# Assays:
# [1] = biological target: Sphingosine kinase 1 (Homo sapiens) (UniProt Q9NYA1); conditions: at 1 µM;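 note: mean SPHK1 inhibition value reported from the GSK PKIS kinase panel screen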
# [2] = biological target: T1, Sphingosine kinase 2 (Homo sapiens) (UniProt Q9NRA0); conditions: at 0.1 µM
# T1 sequence (whole entry): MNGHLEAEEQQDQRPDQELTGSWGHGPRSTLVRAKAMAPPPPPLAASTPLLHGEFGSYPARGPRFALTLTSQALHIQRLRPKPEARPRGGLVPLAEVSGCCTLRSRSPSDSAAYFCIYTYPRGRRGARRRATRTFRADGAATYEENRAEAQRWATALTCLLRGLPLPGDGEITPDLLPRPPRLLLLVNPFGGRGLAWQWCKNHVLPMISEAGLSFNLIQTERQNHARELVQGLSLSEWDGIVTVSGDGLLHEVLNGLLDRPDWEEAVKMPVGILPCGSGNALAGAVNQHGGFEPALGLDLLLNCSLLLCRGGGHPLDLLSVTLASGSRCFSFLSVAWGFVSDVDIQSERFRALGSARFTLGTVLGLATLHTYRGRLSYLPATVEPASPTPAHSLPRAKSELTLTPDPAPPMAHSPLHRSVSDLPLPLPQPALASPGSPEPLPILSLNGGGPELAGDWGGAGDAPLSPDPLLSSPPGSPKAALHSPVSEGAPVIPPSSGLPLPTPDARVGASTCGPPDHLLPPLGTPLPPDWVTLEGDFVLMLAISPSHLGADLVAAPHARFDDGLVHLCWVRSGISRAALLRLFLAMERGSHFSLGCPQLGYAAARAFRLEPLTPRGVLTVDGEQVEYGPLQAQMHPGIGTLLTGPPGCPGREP
# [3] = biological target: T1, Sphingosine kinase 2 (Homo sapiens); conditions: at 1 µM
# [4] = biological target: Casein kinase II subunit alpha (Homo sapiens) (UniProt P68400); conditions: at 0.1 µM
# [5] = biological target: Casein kinase II subunit alpha (Homo sapiens) (UniProt P68400); conditions: at 1 µM
# [6] = biological target: T2, Inhibitor of nuclear factor kappa-B kinase subunit alpha (Homo sapiens) (UniProt O15111); conditions: at 0.1 µM
# T2 sequence (whole entry): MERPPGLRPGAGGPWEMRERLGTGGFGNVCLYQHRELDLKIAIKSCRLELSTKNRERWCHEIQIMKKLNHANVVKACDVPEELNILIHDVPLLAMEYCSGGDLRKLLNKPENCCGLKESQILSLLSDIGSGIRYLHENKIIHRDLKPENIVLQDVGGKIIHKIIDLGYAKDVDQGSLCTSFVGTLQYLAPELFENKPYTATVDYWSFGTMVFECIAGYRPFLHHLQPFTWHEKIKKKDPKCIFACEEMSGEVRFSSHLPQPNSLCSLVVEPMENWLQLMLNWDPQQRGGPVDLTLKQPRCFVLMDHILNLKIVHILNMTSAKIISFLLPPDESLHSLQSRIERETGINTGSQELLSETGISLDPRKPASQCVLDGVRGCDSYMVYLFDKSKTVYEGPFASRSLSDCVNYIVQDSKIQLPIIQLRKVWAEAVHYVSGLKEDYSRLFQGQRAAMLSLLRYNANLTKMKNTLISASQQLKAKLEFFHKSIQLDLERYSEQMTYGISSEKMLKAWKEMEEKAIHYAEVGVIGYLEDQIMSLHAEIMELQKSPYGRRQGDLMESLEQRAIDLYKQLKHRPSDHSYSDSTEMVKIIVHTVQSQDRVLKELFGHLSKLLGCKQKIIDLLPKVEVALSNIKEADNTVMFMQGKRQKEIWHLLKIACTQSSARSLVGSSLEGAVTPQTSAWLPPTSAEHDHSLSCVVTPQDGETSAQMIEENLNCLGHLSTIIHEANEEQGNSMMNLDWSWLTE
# [7] = biological target: T2, Inhibitor of nuclear factor kappa-B kinase subunit alpha (Homo sapiens); conditions: at 1 µM
# [8] = biological target: T3, Inhibitor of nuclear factor kappa-B kinase subunit beta (Homo sapiens) (UniProt O14920); conditions: at 0.1 µM
# T3 sequence (whole entry): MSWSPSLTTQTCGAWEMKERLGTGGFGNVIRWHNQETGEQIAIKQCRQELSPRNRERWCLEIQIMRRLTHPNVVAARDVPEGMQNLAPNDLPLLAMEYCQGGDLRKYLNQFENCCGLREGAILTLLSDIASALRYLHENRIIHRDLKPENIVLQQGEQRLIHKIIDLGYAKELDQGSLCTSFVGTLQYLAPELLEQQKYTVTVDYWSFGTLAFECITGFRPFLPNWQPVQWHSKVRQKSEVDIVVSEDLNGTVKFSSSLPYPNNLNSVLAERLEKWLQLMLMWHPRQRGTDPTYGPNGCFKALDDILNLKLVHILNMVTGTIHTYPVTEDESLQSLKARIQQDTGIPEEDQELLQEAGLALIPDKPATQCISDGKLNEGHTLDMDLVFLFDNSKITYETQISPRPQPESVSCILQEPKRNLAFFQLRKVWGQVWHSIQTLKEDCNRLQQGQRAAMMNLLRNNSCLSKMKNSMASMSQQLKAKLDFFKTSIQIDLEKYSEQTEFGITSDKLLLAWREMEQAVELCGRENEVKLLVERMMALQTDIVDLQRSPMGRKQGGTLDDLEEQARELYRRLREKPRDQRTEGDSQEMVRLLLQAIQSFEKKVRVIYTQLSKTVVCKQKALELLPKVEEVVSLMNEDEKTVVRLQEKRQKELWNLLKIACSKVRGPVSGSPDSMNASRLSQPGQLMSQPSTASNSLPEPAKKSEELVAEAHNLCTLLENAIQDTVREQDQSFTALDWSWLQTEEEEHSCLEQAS
# [9] = biological target: T3, Inhibitor of nuclear factor kappa-B kinase subunit beta (Homo sapiens); conditions: at 1 µM
# [10] = biological target: T4, Inhibitor of nuclear factor kappa-B kinase subunit epsilon (Homo sapiens) (UniProt Q14164); conditions: at 0.1 µM
# T4 sequence (whole entry): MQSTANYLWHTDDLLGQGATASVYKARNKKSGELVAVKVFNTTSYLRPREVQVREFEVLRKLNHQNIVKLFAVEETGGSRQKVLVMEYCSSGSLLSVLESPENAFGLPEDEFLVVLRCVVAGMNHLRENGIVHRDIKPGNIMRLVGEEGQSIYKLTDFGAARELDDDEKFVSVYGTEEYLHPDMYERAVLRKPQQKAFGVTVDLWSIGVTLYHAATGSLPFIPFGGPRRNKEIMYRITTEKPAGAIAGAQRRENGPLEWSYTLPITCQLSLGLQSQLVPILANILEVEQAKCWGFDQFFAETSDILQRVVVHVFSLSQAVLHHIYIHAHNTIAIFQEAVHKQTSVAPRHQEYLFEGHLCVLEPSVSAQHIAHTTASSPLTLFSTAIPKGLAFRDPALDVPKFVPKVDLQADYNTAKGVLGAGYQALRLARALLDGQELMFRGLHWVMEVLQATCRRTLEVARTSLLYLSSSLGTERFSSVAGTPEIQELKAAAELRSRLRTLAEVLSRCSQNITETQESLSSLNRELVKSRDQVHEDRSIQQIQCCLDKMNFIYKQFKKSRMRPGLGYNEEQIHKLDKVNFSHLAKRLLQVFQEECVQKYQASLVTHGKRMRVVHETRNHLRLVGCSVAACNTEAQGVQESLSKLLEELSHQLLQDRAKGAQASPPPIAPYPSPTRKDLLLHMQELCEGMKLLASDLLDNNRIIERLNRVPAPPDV
# [11] = biological target: T4, Inhibitor of nuclear factor kappa-B kinase subunit epsilon (Homo sapiens); conditions: at 1 µM
# [12] = biological target: T5, Serine/threonine-protein kinase Nek1 (Homo sapiens) (UniProt Q96PY6); conditions: at 0.1 µM
# T5 sequence (whole entry): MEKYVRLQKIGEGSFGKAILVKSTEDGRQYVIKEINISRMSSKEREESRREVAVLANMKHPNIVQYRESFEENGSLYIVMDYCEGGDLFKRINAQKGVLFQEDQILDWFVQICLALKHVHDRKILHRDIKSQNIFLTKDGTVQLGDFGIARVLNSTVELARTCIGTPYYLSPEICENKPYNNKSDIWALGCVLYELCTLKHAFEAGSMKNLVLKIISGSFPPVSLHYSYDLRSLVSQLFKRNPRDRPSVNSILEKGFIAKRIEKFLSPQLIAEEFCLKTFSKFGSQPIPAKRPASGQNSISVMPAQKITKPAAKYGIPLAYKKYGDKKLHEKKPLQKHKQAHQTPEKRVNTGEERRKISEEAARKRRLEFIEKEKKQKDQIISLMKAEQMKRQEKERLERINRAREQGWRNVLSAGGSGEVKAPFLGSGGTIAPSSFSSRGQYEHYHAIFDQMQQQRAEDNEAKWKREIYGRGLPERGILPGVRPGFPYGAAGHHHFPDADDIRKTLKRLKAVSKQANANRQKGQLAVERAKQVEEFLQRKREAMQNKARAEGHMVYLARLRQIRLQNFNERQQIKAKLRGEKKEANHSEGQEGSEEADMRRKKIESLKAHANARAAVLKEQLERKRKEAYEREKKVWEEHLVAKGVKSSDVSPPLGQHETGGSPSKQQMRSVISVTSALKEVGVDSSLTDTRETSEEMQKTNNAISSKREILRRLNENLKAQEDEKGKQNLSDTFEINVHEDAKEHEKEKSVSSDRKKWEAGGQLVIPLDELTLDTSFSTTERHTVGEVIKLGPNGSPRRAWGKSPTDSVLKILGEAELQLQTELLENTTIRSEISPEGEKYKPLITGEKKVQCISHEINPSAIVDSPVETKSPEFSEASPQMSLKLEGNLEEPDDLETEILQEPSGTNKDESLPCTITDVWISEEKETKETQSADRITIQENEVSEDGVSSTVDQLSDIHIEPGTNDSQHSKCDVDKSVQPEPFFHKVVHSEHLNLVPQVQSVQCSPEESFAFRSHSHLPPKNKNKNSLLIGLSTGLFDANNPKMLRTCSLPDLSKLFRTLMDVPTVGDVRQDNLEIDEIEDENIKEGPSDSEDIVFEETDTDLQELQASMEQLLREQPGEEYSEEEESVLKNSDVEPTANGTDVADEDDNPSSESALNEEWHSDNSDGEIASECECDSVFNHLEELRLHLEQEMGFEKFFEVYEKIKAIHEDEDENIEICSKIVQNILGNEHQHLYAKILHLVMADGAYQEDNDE
# [13] = biological target: T5, Serine/threonine-protein kinase Nek1 (Homo sapiens); conditions: at 1 µM
# [14] = biological target: T6, Serine/threonine-protein kinase Nek2 (Homo sapiens) (UniProt P51955); conditions: at 0.1 µM
# T6 sequence (whole entry): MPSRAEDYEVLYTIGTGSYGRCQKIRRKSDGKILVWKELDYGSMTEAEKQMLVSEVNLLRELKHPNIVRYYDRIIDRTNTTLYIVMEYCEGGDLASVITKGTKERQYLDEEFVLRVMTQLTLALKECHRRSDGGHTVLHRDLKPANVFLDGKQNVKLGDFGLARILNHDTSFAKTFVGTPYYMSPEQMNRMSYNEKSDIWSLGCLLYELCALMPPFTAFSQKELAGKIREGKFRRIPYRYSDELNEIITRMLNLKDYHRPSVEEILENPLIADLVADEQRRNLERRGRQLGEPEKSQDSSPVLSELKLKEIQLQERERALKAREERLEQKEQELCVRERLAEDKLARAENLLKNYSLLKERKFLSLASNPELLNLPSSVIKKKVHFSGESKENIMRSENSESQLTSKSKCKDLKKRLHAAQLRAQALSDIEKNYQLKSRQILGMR
# [15] = biological target: T6, Serine/threonine-protein kinase Nek2 (Homo sapiens); conditions: at 1 µM
# [16] = biological target: Serine/threonine-protein kinase Nek6 (Homo sapiens) (UniProt Q9HC98); conditions: at 0.1 µM
# [17] = biological target: Serine/threonine-protein kinase Nek6 (Homo sapiens) (UniProt Q9HC98); conditions: at 1 µM
# [18] = biological target: Serine/threonine-protein kinase Nek7 (Homo sapiens) (UniProt Q8TDX7); conditions: at 0.1 µM
# [19] = biological target: Serine/threonine-protein kinase Nek7 (Homo sapiens) (UniProt Q8TDX7); conditions: at 1 µM
# [20] = biological target: T7, Serine/threonine-protein kinase Nek9 (Homo sapiens) (UniProt Q8TD19); conditions: at 0.1 µM;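 note: reported value is the mean percent inhibition of NEK9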
# T7 sequence (whole entry): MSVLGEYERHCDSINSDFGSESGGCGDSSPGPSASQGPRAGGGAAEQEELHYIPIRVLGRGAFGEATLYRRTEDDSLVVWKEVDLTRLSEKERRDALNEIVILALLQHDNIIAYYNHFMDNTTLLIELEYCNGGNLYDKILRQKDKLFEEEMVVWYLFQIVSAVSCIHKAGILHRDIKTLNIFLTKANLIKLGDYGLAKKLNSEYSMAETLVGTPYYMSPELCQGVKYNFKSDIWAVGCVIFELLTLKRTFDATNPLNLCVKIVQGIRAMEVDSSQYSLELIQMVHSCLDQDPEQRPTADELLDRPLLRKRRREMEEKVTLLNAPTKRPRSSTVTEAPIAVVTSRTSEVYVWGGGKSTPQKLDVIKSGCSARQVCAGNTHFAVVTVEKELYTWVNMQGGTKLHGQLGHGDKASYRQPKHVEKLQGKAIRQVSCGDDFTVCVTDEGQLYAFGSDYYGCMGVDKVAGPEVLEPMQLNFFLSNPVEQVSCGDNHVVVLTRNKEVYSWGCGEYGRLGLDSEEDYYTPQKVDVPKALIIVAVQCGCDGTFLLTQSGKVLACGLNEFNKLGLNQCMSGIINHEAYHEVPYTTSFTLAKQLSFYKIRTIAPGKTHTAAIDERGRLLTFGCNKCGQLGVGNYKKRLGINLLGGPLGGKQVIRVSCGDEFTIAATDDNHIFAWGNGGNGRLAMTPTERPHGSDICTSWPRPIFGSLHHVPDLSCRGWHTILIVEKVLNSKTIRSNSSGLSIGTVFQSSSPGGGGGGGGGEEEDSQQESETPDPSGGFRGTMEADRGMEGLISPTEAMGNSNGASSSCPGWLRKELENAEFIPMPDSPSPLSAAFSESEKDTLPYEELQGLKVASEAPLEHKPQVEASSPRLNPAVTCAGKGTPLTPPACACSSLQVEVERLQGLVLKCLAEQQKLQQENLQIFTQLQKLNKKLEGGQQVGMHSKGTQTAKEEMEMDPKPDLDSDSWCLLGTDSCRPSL
# Casein kinase II subunit alpha (Homo sapiens), sequence (P68400 whole entry, looked up): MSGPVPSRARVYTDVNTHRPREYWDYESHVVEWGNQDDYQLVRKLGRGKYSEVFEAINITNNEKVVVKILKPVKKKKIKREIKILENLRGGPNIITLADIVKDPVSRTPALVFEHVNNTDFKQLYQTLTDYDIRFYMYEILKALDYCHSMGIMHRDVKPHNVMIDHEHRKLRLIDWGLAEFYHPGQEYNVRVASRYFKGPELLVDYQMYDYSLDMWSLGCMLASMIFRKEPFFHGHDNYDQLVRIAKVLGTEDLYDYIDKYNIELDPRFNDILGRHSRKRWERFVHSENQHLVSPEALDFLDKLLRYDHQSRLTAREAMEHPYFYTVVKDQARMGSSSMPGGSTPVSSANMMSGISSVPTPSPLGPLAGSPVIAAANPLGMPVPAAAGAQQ
# Serine/threonine-protein kinase Nek7 (Homo sapiens), sequence (Q8TDX7 whole entry, looked up): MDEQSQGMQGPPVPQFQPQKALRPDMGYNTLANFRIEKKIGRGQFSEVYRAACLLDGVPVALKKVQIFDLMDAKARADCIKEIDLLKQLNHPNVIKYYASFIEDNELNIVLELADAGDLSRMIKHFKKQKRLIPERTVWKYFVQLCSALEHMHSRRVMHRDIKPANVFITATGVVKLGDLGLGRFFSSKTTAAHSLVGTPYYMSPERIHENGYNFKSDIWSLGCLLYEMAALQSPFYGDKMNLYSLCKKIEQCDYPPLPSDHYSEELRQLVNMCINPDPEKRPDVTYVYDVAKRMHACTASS
# Serine/threonine-protein kinase Nek6 (Homo sapiens), sequence (Q9HC98 whole entry): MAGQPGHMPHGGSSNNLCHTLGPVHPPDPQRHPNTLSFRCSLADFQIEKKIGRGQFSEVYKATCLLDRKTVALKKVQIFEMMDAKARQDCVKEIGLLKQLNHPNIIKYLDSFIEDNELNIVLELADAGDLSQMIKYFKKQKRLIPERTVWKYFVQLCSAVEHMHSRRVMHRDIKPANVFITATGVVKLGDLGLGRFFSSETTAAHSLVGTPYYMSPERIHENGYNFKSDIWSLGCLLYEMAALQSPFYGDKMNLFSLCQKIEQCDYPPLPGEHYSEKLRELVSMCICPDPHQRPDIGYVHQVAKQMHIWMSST
# Sphingosine kinase 1 (Homo sapiens), sequence (Q9NYA1 whole entry): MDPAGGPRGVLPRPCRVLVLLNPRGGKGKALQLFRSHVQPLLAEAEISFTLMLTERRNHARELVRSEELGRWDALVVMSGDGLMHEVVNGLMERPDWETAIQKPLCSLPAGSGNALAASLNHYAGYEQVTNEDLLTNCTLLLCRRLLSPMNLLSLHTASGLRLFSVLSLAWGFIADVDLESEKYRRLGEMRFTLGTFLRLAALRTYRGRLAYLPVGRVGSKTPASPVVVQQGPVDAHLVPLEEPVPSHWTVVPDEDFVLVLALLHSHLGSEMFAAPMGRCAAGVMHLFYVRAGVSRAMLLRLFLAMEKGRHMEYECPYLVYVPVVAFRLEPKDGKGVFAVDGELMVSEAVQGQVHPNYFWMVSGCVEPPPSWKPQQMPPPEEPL
structure (smiles),measurement,setting,value
CS(=O)(=O)CCNCc1nc(-c2ccc3ncnc(Nc4ccc(F)c(Cl)c4)c3c2)cs1,inhibition,[1],0.42%
same,inhibition,[2],0.49%
same,inhibition,[3],-0.93%
same,inhibition,[4],1.14%
same,inhibition,[5],5.94%
same,inhibition,[6],-4.65%
same,inhibition,[7],-4.39%
same,inhibition,[8],-0.32%
same,inhibition,[9],1.99%
same,inhibition,[10],1.53%
same,inhibition,[11],2.88%
same,inhibition,[12],-0.13%
same,inhibition,[13],1.85%
same,inhibition,[14],2.32%
same,inhibition,[15],2.06%
same,inhibition,[16],3.94%
same,inhibition,[17],4.01%
same,inhibition,[18],-1.48%
same,inhibition,[19],1.7%
same,inhibition,[20],0.58%
